Results taken from PMC5540273 (PLoS ONE, 2017).

test system: T1, YSK4; settings: concentration: 1 μM, replicates: in singlicate; n = 1
T1 construct: gene MAP3K19
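Note: KINOMEscan kinase panel screen.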

Structure (SMILES)	%Inh [%]
CC(C)(C)c1ccc2nccc(Nc3cccc(O)c3)c2c1 [GW856795]	0
COc1cc(Nc2nccc(-c3c(-c4cccc(NC(=O)c5c(F)cccc5F)c4)nn4ccccc34)n2)cc(OC)c1OC [GSK323521]	93.6
O=c1[nH]cc(-c2ccc(N3CCOCC3)cc2)c2sc(-c3cn[nH]c3)cc12 [GSK2276055]	98.1
COc1cccc(-c2ccc3c(NC(=O)C4CC4)n[nH]c3n2)c1 [SB-710903]	92.3
Nc1ncc(-c2cccnc2)c2scc(-c3ccc4c(c3)CCN4C(=O)Cc3ccccc3)c12 [GSK683281]	46

test system: ZAK; settings: concentration: 1 μM, replicates: in singlicate; n = 1

Structure (SMILES)	%Inh [%]
O=C(Nc1cccc(-c2nn3ccccc3c2-c2ccnc(Nc3cccc(F)c3)n2)c1)c1c(F)ccc(F)c1Cl [GSK357952]	85
c1ccc(-c2cnc3nccnn23)cc1 [AH20685]	0
CN(c1ccc(NC(=O)Nc2cc(C(F)(F)F)ccc2F)cc1)c1ccnc(Nc2ccc(S(N)(=O)=O)cc2)n1 [GW809893]	94.8
O=C(Nc1n[nH]c2cc(-c3ccoc3)ccc12)C1CC1 [SB-738481]	15
C[C@@H]1CC[C@@H](C(=O)Nc2ccccc2)CN1c1cc(-c2ccc3c(N)n[nH]c3c2)nc(N)n1 [GSK2286062]	0
O=C(Nc1cccc(-c2nn3ncccc3c2-c2ccnc(Nc3ccccc3)n2)c1)c1c(F)cccc1F [GSK198271]	96.6
COc1cccc(NC(=O)NC2CCN(c3ccnc(Nc4cc(OC)c(OC)c(OC)c4)n3)C2)c1 (stereo not drawn) [GSK1379763]	0
